Compound in the experiment: Nc1ncnc2c1ncn2[C@@H]1O[C@H](COP(=O)(O)OP(=O)(O)OP(=O)(O)O)[C@@H](O)[C@H]1O [adenosine 5'-triphosphate]
Briefly: log2 fold change of tryptic peptide abundance, ligand vs vehicle (limited proteolysis) (log2 ratio); higher = more trypsin-susceptible (destabilized). To be noted: ligand concentration: 5 mM; sample: E. coli desalted lysate; replicate design: treated before aliquoting. How it is done:
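HT-PELSA: desalted E. coli K-12 BW25113 lysate (with 12 mM MgCl2) incubated with 5 mM ATP (pH 7) or water for 30 min at 25 C, then a 4 min trypsin pulse at 22 C. Peptides were quantified by DIA-MS (4 replicates). Value is the peptide log2 fold change (treated/control); negative = stabilized. Scale: negative = ligand-stabilized region.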
Chain of UniProt P22939 (P22939 whole entry): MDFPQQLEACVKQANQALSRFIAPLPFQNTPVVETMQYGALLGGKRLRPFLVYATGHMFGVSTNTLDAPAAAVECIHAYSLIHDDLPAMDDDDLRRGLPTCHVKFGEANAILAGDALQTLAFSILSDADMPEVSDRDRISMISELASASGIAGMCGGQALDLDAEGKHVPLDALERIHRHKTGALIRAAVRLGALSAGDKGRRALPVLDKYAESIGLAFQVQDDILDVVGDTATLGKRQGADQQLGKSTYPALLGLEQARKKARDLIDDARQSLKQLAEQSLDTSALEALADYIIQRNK
Chain of UniProt P80668 (P80668 whole entry): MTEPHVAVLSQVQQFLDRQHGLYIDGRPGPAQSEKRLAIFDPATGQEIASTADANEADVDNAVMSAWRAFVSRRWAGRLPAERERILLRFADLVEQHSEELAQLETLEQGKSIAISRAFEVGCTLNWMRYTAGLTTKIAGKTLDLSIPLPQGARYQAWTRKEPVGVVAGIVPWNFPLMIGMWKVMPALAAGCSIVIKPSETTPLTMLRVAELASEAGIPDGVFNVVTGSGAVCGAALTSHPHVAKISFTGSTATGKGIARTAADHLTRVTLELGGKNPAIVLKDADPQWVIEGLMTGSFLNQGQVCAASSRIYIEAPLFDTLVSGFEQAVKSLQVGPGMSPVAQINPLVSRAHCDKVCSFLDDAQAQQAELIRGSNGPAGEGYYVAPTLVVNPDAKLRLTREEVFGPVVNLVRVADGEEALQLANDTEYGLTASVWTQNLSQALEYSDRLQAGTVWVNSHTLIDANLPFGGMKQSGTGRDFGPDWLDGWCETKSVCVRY
Chain of UniProt P76046 (P76046 whole entry): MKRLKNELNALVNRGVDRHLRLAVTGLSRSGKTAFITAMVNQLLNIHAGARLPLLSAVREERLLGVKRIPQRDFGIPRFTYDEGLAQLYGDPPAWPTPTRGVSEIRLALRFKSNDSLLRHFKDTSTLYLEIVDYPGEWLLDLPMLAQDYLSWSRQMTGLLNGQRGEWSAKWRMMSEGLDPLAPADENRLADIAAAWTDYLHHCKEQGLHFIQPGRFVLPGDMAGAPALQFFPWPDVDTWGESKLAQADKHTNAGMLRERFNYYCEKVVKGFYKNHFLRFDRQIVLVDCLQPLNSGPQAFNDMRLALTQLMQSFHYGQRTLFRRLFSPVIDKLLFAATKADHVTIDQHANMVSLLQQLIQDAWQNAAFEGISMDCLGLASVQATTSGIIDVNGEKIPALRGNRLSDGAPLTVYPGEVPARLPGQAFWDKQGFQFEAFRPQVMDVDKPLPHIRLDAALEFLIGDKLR
Chain of UniProt P37675 (P37675 whole entry): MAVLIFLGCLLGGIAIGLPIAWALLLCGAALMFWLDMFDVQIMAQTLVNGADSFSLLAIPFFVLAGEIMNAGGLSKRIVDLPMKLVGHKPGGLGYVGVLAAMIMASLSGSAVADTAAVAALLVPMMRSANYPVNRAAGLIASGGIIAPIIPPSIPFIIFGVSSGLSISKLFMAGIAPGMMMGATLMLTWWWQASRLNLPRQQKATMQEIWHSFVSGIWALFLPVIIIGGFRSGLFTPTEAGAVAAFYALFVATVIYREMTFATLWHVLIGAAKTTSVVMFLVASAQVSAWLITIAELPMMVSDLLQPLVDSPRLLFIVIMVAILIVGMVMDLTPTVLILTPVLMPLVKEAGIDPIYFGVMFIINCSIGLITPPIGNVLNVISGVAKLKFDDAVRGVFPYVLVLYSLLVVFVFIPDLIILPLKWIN
Chain of UniProt P76550 (P76550 whole entry): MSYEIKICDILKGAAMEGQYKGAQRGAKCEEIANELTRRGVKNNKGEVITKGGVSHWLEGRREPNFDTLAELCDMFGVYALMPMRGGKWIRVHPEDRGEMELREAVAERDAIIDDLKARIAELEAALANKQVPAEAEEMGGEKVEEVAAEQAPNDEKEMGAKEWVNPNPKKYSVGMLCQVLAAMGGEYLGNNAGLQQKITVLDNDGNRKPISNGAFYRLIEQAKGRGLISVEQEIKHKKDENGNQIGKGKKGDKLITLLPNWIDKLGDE
Chain of UniProt P77552 (P77552 whole entry): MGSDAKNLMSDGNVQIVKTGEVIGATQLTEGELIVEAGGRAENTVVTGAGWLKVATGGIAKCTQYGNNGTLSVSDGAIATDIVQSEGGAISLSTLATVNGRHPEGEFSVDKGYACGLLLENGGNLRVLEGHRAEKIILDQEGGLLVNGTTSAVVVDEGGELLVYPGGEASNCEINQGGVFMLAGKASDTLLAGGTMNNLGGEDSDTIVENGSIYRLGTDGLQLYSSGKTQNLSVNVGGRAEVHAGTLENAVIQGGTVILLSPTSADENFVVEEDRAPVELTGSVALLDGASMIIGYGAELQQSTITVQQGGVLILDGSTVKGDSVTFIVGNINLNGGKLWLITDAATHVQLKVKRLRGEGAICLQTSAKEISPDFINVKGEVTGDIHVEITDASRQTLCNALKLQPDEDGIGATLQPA
Chain of UniProt P33570 (P33570 whole entry): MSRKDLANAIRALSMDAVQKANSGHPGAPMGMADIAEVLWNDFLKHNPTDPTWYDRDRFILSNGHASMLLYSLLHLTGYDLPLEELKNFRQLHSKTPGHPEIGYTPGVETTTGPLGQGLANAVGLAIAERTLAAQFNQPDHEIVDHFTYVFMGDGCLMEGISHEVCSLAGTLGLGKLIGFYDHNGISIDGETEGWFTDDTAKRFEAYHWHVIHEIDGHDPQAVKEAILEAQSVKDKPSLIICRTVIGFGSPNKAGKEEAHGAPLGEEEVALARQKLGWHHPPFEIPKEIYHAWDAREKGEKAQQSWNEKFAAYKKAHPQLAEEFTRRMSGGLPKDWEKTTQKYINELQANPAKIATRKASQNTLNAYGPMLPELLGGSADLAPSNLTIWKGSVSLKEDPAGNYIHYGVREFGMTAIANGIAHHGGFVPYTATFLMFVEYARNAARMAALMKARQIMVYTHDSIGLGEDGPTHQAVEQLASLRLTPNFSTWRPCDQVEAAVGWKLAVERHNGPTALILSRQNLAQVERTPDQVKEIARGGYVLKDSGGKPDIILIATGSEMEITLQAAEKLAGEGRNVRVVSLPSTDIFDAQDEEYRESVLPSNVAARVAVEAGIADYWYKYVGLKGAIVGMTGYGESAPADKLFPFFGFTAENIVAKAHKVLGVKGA
Chain of UniProt P28904 (P28904 whole entry): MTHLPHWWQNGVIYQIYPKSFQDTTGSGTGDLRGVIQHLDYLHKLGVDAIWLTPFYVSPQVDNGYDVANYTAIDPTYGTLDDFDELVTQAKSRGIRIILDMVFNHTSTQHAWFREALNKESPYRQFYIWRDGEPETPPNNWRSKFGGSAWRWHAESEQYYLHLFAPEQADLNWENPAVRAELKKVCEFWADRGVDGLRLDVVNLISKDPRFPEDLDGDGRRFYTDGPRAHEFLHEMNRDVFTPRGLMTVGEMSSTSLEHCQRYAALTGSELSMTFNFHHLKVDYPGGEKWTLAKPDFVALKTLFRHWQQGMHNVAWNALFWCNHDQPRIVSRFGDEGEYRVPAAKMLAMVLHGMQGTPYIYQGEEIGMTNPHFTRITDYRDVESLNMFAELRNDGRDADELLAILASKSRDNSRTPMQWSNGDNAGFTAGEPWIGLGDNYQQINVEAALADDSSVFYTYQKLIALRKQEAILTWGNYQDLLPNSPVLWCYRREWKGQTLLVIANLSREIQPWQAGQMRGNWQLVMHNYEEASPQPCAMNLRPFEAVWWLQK
Chain of UniProt Q46919 (Q46919 whole entry): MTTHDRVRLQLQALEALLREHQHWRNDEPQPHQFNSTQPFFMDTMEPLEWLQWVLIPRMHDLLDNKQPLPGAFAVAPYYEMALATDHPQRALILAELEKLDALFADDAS
With “UniProt P77552 (peptide sequence: AENTVVTGAGWLK, peptide start residue: 41)”, the log2 fold change stood at 0.332.

Consider “UniProt P76046 (peptide sequence: RLKNELNALVNR, peptide start residue: 3)”, for which the log2 fold change is 0.559.

Take “UniProt P22939 (peptide sequence: GLPTCHVK, peptide start residue: 97)”: the log2 fold change is 0.252.

“UniProt P33570 (peptide sequence: AGKEEAHGAPLGEEEVALAR, peptide start residue: 254)”: the log2 fold change is -0.289.

With “UniProt P80668 (peptide sequence: TAADHLTR, peptide start residue: 261)”, the log2 fold change is -1.12.

For “UniProt Q46919 (peptide sequence: MHDLLDNK, peptide start residue: 59)”, the log2 fold change was determined as 0.557.

On to “UniProt P37675 (peptide sequence: IVDLPMKLVGHK, peptide start residue: 78)”, for which the log2 fold change was 0.735.

Turning to “UniProt P28904 (peptide sequence: LDVVNLISKDPR, peptide start residue: 199)”, the log2 fold change is -0.478.

For “UniProt P76550 (peptide sequence: PISNGAFYR, peptide start residue: 210)”, the log2 fold change is -0.83.
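Further: lysate desalted by size exclusion to strip endogenous ATP, peptide intensities built from DIA-NN precursor signals, and peptides missing any value discarded before comparison.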
